Activity calls are given as the source filed them. The calls were made as follows: active = hit-call score of the fitted dose curve at least 0.9, where 1 is the maximum; inactive = score below 0.9.

The values that follow come from PubChem BioAssay (EPA / NIEHS).

A short description of this experiment: Tanguay_ZF_120hpf_MUSC: Oregon State University Tanguay Lab 120 Hour Post-fertilization zebrafish Assay for Muscle Malformation (AID 2284401). In outline: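 Scored as a binary brightfield endpoint at 120 hpf, fitted versus DMSO. Single dechorionated wild-type (Tropical 5D) zebrafish embryos per well, statically exposed at 28C from 6 hpf onward with final DMSO 0.64%.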

Consider `FC(F)(F)C(F)(F)C(F)(F)C(F)(F)CCI`, for which the result was inactive.
